Test results as given in PubChem BioAssay AID1159506 (National Center for Advancing Translational Sciences (NCATS), 2015).
Whole data set: some 59,000 sequences, median the read-out near -0.00055, cut for the lowest 2% near -2. The entries come from a sample that favours the lowest values as a whole.

Assay: Identification of proteins required for the processing of the EWS-FLI1 nascent transcript;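 further: robust z of luciferase light less the median z of siRNAs with the same seed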
Conditions: TC32 Ewing sarcoma NR0B1-luc vs CMV-luc (EWS-FLI1 target promoter against control promoter), 48 h; screened at 20 nM (by protocol)
Procedure, shortened: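 TC32 Ewing sarcoma cells carrying NR0B1-promoter or CMV-promoter luciferase reporters were reverse-transfected with single siRNAs at 20 nM, three per gene genome-wide. Luminescence was read after 48 h and normalized to non-targeting controls.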

Sequence | seed-corrected z-score
AUAGUAAUUCCUGGUAAAG against CYBA | -3.24
UAUGAGUGCUCCACGAUGC against APOL3 | 0.115
UCGAUUUUGAGAAUCAAUG against VPS45 | 0.271
UUCUUUACAUGCUGCAUUC against GALNT11 | 0.394
UCGUUGAUCACAAUUAGCU against ADAM11 | 0.436
AAUACUCUCAGUUCGAAUG against TXNDC15 | 0.939
UGGGAUUUUAAAACGGCGG against DPP9 | 0.0729
UUGUUGUCCAUAAUUGUCC against RNF8 | 1.95
UGUAUCCUAAGGUAUCGGC against VWA8 | -0.221
UUGGGUCCGAGGAACAACU against ZNF469 | 0.678
UUUCUAGCUAAGGUCAAAC against SHOC2 | -0.857
AAAAGUGGAACUUCUUCUC against TTLL8 | -2.21
AUCUUUACGAGCUUCAGCC against FAM185BP | 1.55
ACCAUUGUCAUUGCCUUGC against 1-Mar | -1.24
UGAGAUAUGCGACAGAUGG against ACOX2 | -0.67
UAGGCUUAGAGGUCCCAGC against LACRT | 2.39
UUUGGGUCGUUGUACAUCU against AGBL4 | -2.02
AUGAUGUUCACGAUGAUGG against SYT7 | -2.72
UGCUCUCUCAGAAUCUCGC against SPA17 | -0.647
UCUCCAAGAAGUUCACUGG against SOX6 | 0.406
AACUUGAUCAAGUAGCUCG against EBLN1 | -0.0938
UAGUAUGAAAAUAGAAGUC against BTBD8 | 0.167

Sequence | seed-corrected z-score
UAGUGAUAGAUACUGUUCC against HGF | -0.568
UUUAUCCCGAAGGAGGUUC against CAB39L | -2.55
AUUGCUCUGAAGUGAAUUC against LMO4 | -0.726
UGCUUUUUCAUGGACCACC against SOD1 | -3.09
ACAUAGGUUGGGUCGAUCC against XYLT2 | -1.65
UCAAUCACACGUCUUAUGC against TRMT5 | 0.553
UUUGCAUCGUGGUAUUUCC against CTCFL | 0.259
UUUGCUCCCACCAAAUACC against KLHDC1 | 1.18
UUCCUUGAUAGGUAUGUAU against LOC388813 | -0.0267
UCUGCUUUGUCUCUCAGCC against FAM92A1 | -2.84
UUGGUCUAGACUACUCUCC against KRT5 | -0.431
ACCGUGUUCAGAUAGCCUG against RACK1 | -1.01
UAAGUGAUUGGAGGUAAAG against LOC727775 | 0.67
UUAGUGAUCUGAUAGUGGG against POGLUT1 | 0.238
AUCGAUAUAAACUGCUUCC against PDE1A | -2.44
UUUGGUGCACGUAACUUGG against C6orf203 | -2.05
AAUUCCAAAACCAAUGUGC against MS4A12 | 0.147
UCACUAGCAAGGUUCUCCC against LARP4B | 0.24
UAAACUGCACUUUCCACGG against C12orf49 | -2.69
UUCGGUAUCGUCUGUAUCC against USP8 | -1.37
UUACAGGUAGCGGCAAGCA against SP8 | 0.823
UUUCGUAAUAUGCGGCCUC against ASPA | -0.032

Sequence | seed-corrected z-score
UAUCUUCACUGGGUUCAUG against IRF6 | 2.07
UAGAAAUCUACAAUCUUGU against NR2C2AP | -0.785
UGAUCUUAUAGUAAUCAGG against BRD4 | -2.52
UGACAUGUCCUCAACAUCA against TMEM91 | -1.41
UCCUUGUCCACAUGGAGAC against CREBZF | -1.01
UGCUUGAACGUGUCCGUCC against LRRC4B | -0.284
CAGCCAUCUAGGAUGAGCC against RPL10P8 | -0.668
UAUGGUUACAAAGGGAACU against ZNF669 | 0.508
UCCAGGUCUAGAACUUGCG against DACH1 | -0.158
UAUAUUGCUCGGUCAAGUC against RBM4 | -0.89
UAAAGAGUAAAGGUCUUCC against ZNF540 | 0.799
UAAUGUCAAAUUUUCCUCC against P2RX7 | -0.332
UGUUUGAUGACAAGGGUUG against POLE2 | -2.32
UUCAUUUGCUCGAUGGUUG against MAPK1 | 1.09
UUGGGAGUGAAAACAGAGG against OR8B2 | -3.41
UUUCUUAUUGUUGCGGCAG against SNRPD2 | -2.78
UUAAUGAUAAACACGUCUU against LMX1A | -0.388
UACCUCUUAAUAAGAUCUG against ATP8A2 | 0.0625
UUUUGAGUGGGUAUCAACC against VIM | 0.533
UCUCCGUCCACAUUUGUUG against NTRK1 | 0.0167
AAACUUCACUGUUACUUGG against LYSMD1 | -0.262
AUCGUCCCAGUAAAUGUCC against BEST3 | -0.819

Sequence | seed-corrected z-score
UGAAUGCUGAGAACUGUGC against PAPPA2 | -0.138
AGACAUAACACUACGAGAC against GBA2 | 0.274
UUCUGACUGAGAGCUAUGG against BNIP3L | -0.338
UUGGUAGAGAGGUAAAAUG against KRTAP4-4 | 1.06
UUCUUCUACAGGCUUGAGG against SMNDC1 | -0.35
UGAGUUUGAACCCAAAAGU against IGFL4 | 1.44
AAUGAUUUUAGAAGCCUGU against NPR3 | 0.11
UUCUUACUCCAAUAUCUCC against WWC2 | -0.0295
UUUCUUAUCACCAUCAAAC against PGD | 0.244
UGUAAUUAUACCAAUGUAG against EEF1B2P5 | -2.11
UGCUUUAUUAUUAAUGGAC against PABPC3 | -0.79
AAUGGAACAACAGCGGUCC against ZNF217 | -0.315
ACUAAUACUAAAUUCAACC against CSDE1 | 1.52
UUAGUUAUAACAUAUGACU against LINC00900 | -0.697
UAUAUCCACAGUGCGGAUC against RAB13 | 0.253
UCAGGUAGAACACUUUGCU against YWHAG | 0.113
UGGGAUGAGAGACUCCUCC against C6orf25 | -0.121
AAUCUUCUUGUCCUGACUC against PHPT1 | -0.987
UACUGACUCCUUGUAUGCC against CSTF2T | 0.0375
UGAUAUAUAAGGCCCGGAC against RPL10A | -3.19
AAUACAAUAGCAUAUACUC against RBBP9 | 0.306
UUUUCUGCAGCUUUAAGGG against IL17C | 1.34

Sequence | seed-corrected z-score
UACAGGGUCAGGGAGAGGU against PTPN6 | -2.18
UGAUUGGUUACUGCCCAGG against TAS2R20 | -4.87
UCCAUGGUACUUCUUAUGC against TMEM127 | -2.9
AAACACGUAGGGCACAUUC against SNU13 | -5.96
UAACUGAAUGGCAUCCCGG against C6orf226 | 0.21
UACCGAUUUGGUAAUAUCG against LY75 | -0.557
UCUCGUUCCACCAGAUCCG against OGFR | 2.21
UGCUUGACAACUGGCCACC against RPL18AP4 | -0.411
UCCCUUUUAAGCAACCUAC against APOC3 | -0.83
UGUGUCCCUCCCAAUCUCC against GGT2 | 0.0675
UUCUUGAGAAGCAGGUUCU against STAT6 | -0.716
AUAGAUGCGAUCUAUGAGC against TRE17 | 0.156
AAAGUCUCCAGUUAAUAGC against MRPL46 | 1.41
AAACUUAGUAGAGUUGUCC against LOC342541 | 0.528
UUGAAUUUAAGAGAAAGGA against NPR3 | 0.283
UUGCGGGUGACAAUCUCCC against CROCC | 0.165
UCGGAUACGGGUGUGAUAC against SNX32 | 0.403
UAUUUCCAUCGGAUGAUGC against GJD3 | -0.0376
UUUAGGUACAGAAUCCCUG against HDHD3 | 0.511
UUGCUUUCGAGACCAGCUC against C11orf16 | -2.33
UCUAAUUCUGCGGCUUUUC against SCAMP1 | -0.0112
UUAACUGCAUCCCUAAUCC against AVEN | -1.22

Sequence | seed-corrected z-score
UUCUGGUAUACGUGUUUCG against TNFSF8 | 0.471
AUAAGGAUUACUAGUUUUG against CDK8 | 0.165
UAUAUCGACAGCUCAGCUC against SUPT6H | -4.43
UCGUGGUCUUCUAUUGUUC against GRB14 | -0.556
UGAGUUACAGGGACCGAAG against LINC00944 | -0.148
UGUAUUGCAAGGUUAUAAC against ZNF836 | 0.433
AAAUCCACAAUCCAGGGAG against SPATA31E2P | 0.176
UAAUAGUCAGGUUCCCUGU against OR6C2 | -0.02
UUCGCUGACUCUGUAACCC against CACNB4 | -0.0786
UUCCGAAUGGAAACUCUGG against BCL7C | 0.615
UUCUAUACCCAGUACAUGG against ZNF112 | 1.1
UCAUGAAUUGUGGCAGGCA against LINC00598 | 0.856
UUUGCAGCCUCGGUUAUAG against PWWP2B | 0.352
UCUUCAAUAAUGUGCAUCC against SEMA4G | 0.069
UUAUUUAUCUGAGUUGUGA against NFIA-AS1 | -2.52
UAUACUUCCCAAGAAGUCC against FAM217B | 0.596
UUCUGCAAAGCGCCACAGG against SLC22A31 | -2.24
AUUCUUACAAUCUAAAGGC against SUPT7L | 0.435
UUUGGAAGACUGGAGCAGG against CTIF | 0.631
GAACGACUCAGAUCCCGGA against HCRT | -12.7
AAACUGGUAAUAUGAAUUC against IQSEC2 | 1.31
AGUAGAUACAGCUUCUUUC against CCDC50 | -0.915
